Assay results reported in PubChem BioAssay AID1508607 (The Scripps Research Institute Molecular Screening Center, 2020).
The campaign covered roughly 2,300 compounds. About 20 (0.9%) were called active.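 How the source made its calls: active means mean percent activation across replicates above the counterscreen hit cutoff of 9.17%; inactive means the rest.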 Shown is part of a subset that was picked to be rich in actives.

molecular target: Glucose-dependent insulinotropic receptor (Homo sapiens) (UniProt Q8TDV5); experiment: off-target GPR119 activation – cell-based, PathHunter beta-arrestin, luminescence, set 2, counter-screen for GPR151 activator project, confirmation (AID 1508607); settings: GPR119 PathHunter beta-arrestin cells, 90 min, at 11.2 µM, active compounds read high;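 further: 0% = median of sample wells and 100% = wells given EA reagent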
Sequence (Q8TDV5 whole entry, looked up): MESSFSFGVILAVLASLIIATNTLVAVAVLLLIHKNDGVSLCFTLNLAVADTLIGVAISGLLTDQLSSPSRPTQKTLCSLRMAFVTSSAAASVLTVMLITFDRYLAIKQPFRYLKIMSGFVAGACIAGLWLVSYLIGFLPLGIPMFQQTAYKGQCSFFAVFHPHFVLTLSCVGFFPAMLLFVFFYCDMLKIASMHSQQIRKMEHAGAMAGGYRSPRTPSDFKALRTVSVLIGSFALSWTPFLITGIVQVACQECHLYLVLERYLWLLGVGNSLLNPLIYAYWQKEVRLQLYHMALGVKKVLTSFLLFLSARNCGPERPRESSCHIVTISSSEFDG

Compound	activation
CC(=O)Cc1nsc(Nc2cccc(Cl)c2C)n1	6.59% (inactive)
COc1cc(S(=O)(=O)N2CCN(c3ccc(C)c(C)c3)CC2)ccc1F	1.41% (inactive)
COc1ccc(CCNc2ccnc(Nc3ccc(N4CCOCC4)cc3)n2)cc1	10.5% (active)
CCN(CC)S(=O)(=O)c1ccc(-c2csc(=Nc3ccccc3OC)n2CC)cc1	-1.01% (inactive)
COc1ccc(Cn2c(C)c(C)n3c4c(=O)n(CCCO)c(=O)n(C)c4nc23)cc1	1.31% (inactive)
COc1cc2nc(SCC(N)=O)n3nc(CCn4nc(C)cc4C)nc3c2cc1OC	1.45% (inactive)
O=C1[C@H]2[C@H]3[C@H](O)[C@H](O)C/C(=N\OCc4ccccc4)[C@H]3CC[C@H]2C(=O)N1C1CCCCC1	-1.69% (inactive)
O=C(CSc1ccc2nnc(-c3ccncc3)n2n1)Nc1ccc(C(F)(F)F)cc1	-0.42% (inactive)
O=C(C1CCCN1S(=O)(=O)c1ccc(Cl)cc1)N1CCOCC1 (stereo not given)	2.3% (inactive)
CCC(C)OC(=O)C1=C(C)NC(=O)NC1c1cc(Br)ccc1OC (stereo not given)	1.91% (inactive)
Cc1c(C(=O)NCCC2CCCN2C)sc2ncnc(NCc3ccco3)c12 (stereo not given)	3.32% (inactive)
CC(=O)c1ccc(NCN2C(=O)C3CC=C(Cl)CC3C2=O)cc1 (stereo not given)	2.21% (inactive)
CCNC(=O)C(=O)Nc1ccc(OC)cc1	-1.66% (inactive)
Cc1cc(Nc2ccc3c(c2)OCO3)nc(Nc2ccc(N3CCOCC3)cc2)n1	1.65% (inactive)
CCn1c(SC(C)C(=O)OC)nc2c(c1=O)SC(C)C2 (stereo not given)	-0.05% (inactive)
COc1ccc(C[C@H](N)C(=O)N[C@@H]2[C@@H](CO)OC(n3cnc4c(N(C)C)ncnc43)[C@@H]2O)cc1 (stereo not given in full)	-4.23% (inactive)
c1ccc(N2CCOCC2)c(Nc2nc3ccccc3n3cnnc23)c1	0.28% (inactive)
COc1ccc(/C(C)=N/NC(=O)C(C)Nc2ccc(Cl)cc2)cc1 (stereo not given)	-2.32% (inactive)

Compound	activation
COc1ccc(CNC(=O)C(NS(=O)(=O)c2ccc3c(c2)oc(=O)n3C)C(C)C)cc1 (stereo not given)	-0.7% (inactive)
COc1cccc(C(=O)Nc2ccc(-n3nncc3-c3ccc(OC)c(OC)c3)cc2)c1	5.22% (inactive)
O=C(COc1ccccc1[N+](=O)[O-])N/N=C/c1ccc(Br)cc1	0.11% (inactive)
CCn1cnc2sc(C(=O)Nc3ccc(Cl)c(Cl)c3)c(C)c2c1=O	0.88% (inactive)
CC(C)C1Nc2c(O)cc(Cl)c([N+](=O)[O-])c2C2C=CCC21 (stereo not given)	10.3% (active)
COc1ccc(N2CCN(C(=O)c3ccc(SCc4ccccc4F)c([N+](=O)[O-])c3)CC2)cc1	0.52% (inactive)
COc1cc2[nH]c(=O)n(CCC(=O)N3CCC(N4CCCCC4)CC3)c(=O)c2cc1OC	-2.11% (inactive)
Cc1ccc(Nc2nc(Cl)nc(N3CCOCC3)n2)cc1Cl	-1.69% (inactive)
COc1ccc(C(=O)Nn2c(-c3ccc(F)cc3)nc3ccccc3c2=O)cc1Br	-2.33% (inactive)
CC(C)(C)NC(=O)C1CCN(S(=O)(=O)c2ccc(Br)s2)CC1	3.94% (inactive)
CCN(CC)c1cc(C)c2ccccc2n1	1.75% (inactive)
O=C(O)c1cc([N+](=O)[O-])ccc1C(=O)Nc1cccc2ccccc12	-0.79% (inactive)
COc1ccc(-c2cc(-c3ccccc3)c(C#N)c(SC3CCCCC3O)n2)cc1 (stereo not given)	4.49% (inactive)
Cc1cccc(Cn2c(=O)c3ccccc3n3nncc23)c1	3.36% (inactive)
COc1ccccc1C(=O)COC(=O)C1(C)CC1(Cl)Cl (stereo not given)	5.89% (inactive)
C=CCN1/C(=C\C=C2\C=Nc3ccc(Br)cc32)C=Cc2ccc(C)cc21	20.7% (active)
O=C(CCc1nnc2n(Cc3ccccc3)c(=O)c3ccccc3n12)NCCN1CCCC1	-0.83% (inactive)
